PubChem BioAssay AID1851 (National Center for Advancing Translational Sciences (NCATS), 2009)
Several values for one entry are separate records, joined by “and”; a condition that tells them apart may be missing. Identical values can stand only once. Screen size: about 16,000 compounds; about 2,600 (16%) were called active. Not shown: some 20% with an inconclusive outcome. The list is a sample of the results. Unmarked numbers belong to inactive results. Calls follow the shape of the dose curve; as a rule, active = well fitted curve in the direction sought with a large enough effect; inconclusive = small, poorly fitted or top-dose-only effect, or effect the other way; inactive = no such curve, though single readings can be large or run the other way.
% is scaled to controls: 0 for no effect and ±100 for the full control effect.

The compounds below were run against Cytochrome P450 2D6 (Homo sapiens) (UniProt P10635) (assay: Cytochrome panel assay with activity outcomes). Conditions: recombinant CYP, pro-luciferin dealkylation, luminescence, p450-cyp2d6; series mostly up to 57.1 µM; activity, negative = inhibition: at the top concentration.
Cytochrome P450 2D6 (Homo sapiens), sequence (P10635 whole entry, looked up): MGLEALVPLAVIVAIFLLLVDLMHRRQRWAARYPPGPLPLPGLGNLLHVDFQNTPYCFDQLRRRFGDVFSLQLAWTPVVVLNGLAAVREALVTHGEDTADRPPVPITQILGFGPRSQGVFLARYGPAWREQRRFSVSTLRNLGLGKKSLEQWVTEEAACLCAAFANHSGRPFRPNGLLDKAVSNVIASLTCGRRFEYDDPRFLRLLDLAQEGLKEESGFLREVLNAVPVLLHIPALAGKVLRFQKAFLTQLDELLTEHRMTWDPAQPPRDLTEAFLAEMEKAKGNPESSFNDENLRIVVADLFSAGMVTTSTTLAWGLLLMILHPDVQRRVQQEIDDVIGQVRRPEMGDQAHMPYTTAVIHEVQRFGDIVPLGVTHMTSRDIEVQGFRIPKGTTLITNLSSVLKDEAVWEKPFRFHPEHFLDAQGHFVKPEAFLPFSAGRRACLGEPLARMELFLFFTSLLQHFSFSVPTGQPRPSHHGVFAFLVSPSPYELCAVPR
For `COc1ccc(Oc2ncc3nc(-c4cccs4)c(=O)n(-c4ccccc4)c3n2)cc1`, the “activity, negative = inhibition” value was 0.931%. `Cc1nc2ccccc2n1CC(=O)N/N=C\c1ccccn1` was tested, and the “activity, negative = inhibition” value was -12.2%. `CN(C)c1ccnc(-c2cccc(NS(C)(=O)=O)c2)n1` was tested, and the “activity, negative = inhibition” value was -4.86%. In the case of `CC(C)(C)c1nnc(NC(=O)NS(=O)(=O)c2ccccc2)s1`, the “activity, negative = inhibition” value was -2.56%. With `CCc1ccc(C2=Nn3c(nnc3-c3cccs3)SC2)cc1` the AC50 was 2.82 µM (active). In the case of `Cn1c(=O)n(-c2ccc(Cl)cc2)c(=O)c2c3c(sc21)COC(C)(C)C3`, the “activity, negative = inhibition” value was 7.91%. With `COCC(=O)N1CCC2(CC1)CCN(C(=O)Nc1ccc(OC)cc1)CC2` the “activity, negative = inhibition” value was 2.51%. `CCn1c(SCC(=O)OC)nc2sc3c(c2c1=O)CCC3` was tested, and the “activity, negative = inhibition” value was -18.7%. In the case of `Nc1[nH]n2c(=O)c3c(nc2c1N=Nc1ccccc1)CCCC3`, the “activity, negative = inhibition” value was -21.7%. In the case of `COc1ccc(-n2c(=O)c(-c3ccc(F)cc3)nc3cncnc32)cc1`, the “activity, negative = inhibition” value was -3.89%. `COc1ccc(N2CCN(Cc3nc4c(c(=O)[nH]c(=O)n4C)n3CCCc3ccccc3)CC2)cc1` was tested, and the “activity, negative = inhibition” value was -9.2%. For `CN1CCN(c2ncc3nc(CCc4ccccc4)c(=O)n(C)c3n2)CC1`, the “activity, negative = inhibition” value was -8.43%. For `COc1ccc(NC(=O)CN(C)S(=O)(=O)c2ccc(Cl)cc2)c([N+](=O)[O-])c1`, the “activity, negative = inhibition” value was -19.3%. `CCN(C(=O)Cn1c(=O)oc2ccccc21)c1cccc(C(F)(F)F)c1` was tested, and the “activity, negative = inhibition” value was -17.9%. In the case of `CCOC(=O)N1CCC(NC(=O)C2CCN(S(=O)(=O)N3CCCC3)CC2)CC1`, the “activity, negative = inhibition” value was 8.93%. With `N#CCCn1c(=O)c(-c2cc(F)cc(F)c2)nc2cnc(OCc3ccccc3)nc21` the AC50 was “inactive”. For `CC(C)=NOCc1ccc(-c2cc(-c3ccccc3)no2)cc1`, the activity, negative = inhibition was 1.27% [at 11.4 µM]. For `CC1CC(C)CN(C(=O)CNS(=O)(=O)c2ccc(Br)s2)C1` (centres undefined), the AC50 was 3.16 µM (active). For `CCOc1ccccc1NC(=O)CCC(=O)O`, the “activity, negative = inhibition” value was 3.08%. With `Cc1c(Cl)cccc1NC(=O)CCC(=O)NNC(=O)c1ccco1` the “activity, negative = inhibition” value was 15.5%. In the case of `CCNS(=O)(=O)c1ccc(NC(=O)c2cc(C(F)(F)F)nn2C)cc1`, the “activity, negative = inhibition” value was 5.15%. For `CN1C(=O)NC(c2ccc(O)cc2)C(C(=O)c2cccs2)C1(O)C(F)(F)F` (centres undefined), the “activity, negative = inhibition” value was -6.24%. For `COc1ccc(NC(=O)N2CC[C@@]3(CCCN(C(=O)c4cc(C(F)(F)F)cc(C(F)(F)F)c4)C3)C2)cc1`, the “activity, negative = inhibition” value was 7.53%. With `O=C(c1ccco1)N1CCC2(CCCN(C(c3ccccc3)c3ccccc3)C2)CC1` the AC50 was 10 µM (active). In the case of `Cc1ccc(C(=O)N2CCN(C3c4cccc5cccc(c45)C3NS(=O)(=O)c3ccccc3)CC2)cc1` (centres undefined), the AC50 was 2.82 µM (active). `Cc1ccc(N=Cc2cc(C)n(C3CCCC3)c2C)cc1` was tested, and the AC50 was 15.8 µM (active). For `COc1ccc(NC(=O)N2CCCC3(CCN(C(=O)c4cnccn4)CC3)C2)cc1`, the “activity, negative = inhibition” value was 4.29%. `CC(=O)Nc1ccc(S(=O)(=O)c2ccc(N)cc2)cc1` was tested, and the “activity, negative = inhibition” value was -1.48%. For `CC(=C/c1ccccc1)/C=N/n1cnnc1`, the “activity, negative = inhibition” value was -4.74%. In the case of `NNC(=O)c1ccc[n+](CCc2ccccc2)c1`, the AC50 was 2 µM (active). In the case of `Cc1ccc(S(=O)(=O)Oc2ccc(/C=C(/NC(=O)c3ccccc3)C(=O)Nc3ccccc3)cc2)cc1`, the “activity, negative = inhibition” value was 23.4%. In the case of `Fc1ccc2c(c1)C1C=CCC1C(c1cc3c(cc1Br)OCO3)N2` (centres undefined), the “activity, negative = inhibition” value was -28.2%. In the case of `CCCC1S/C(=N/N=C/c2ccc(OC)cc2)N(Cc2ccc(OC)cc2)C1=O` (centres undefined), the “activity, negative = inhibition” value was -23%. For `CCOC(=O)c1[nH]c2cc3c(cc2c1NC(=O)CN1CCc2ccccc2C1)OCO3`, the AC50 was 3.55 µM (active). For `O=C(c1ccncc1)N1CCC2(CC1)CN(c1ccccc1)C2`, the AC50 was 7.94 µM (active). With `C#CCN(C)CCCOc1ccc(Cl)cc1Cl` the AC50 was 2 µM (active) and 398 nM (active). `COc1cccc(-c2cc(NCc3ccc(OC)cc3OC)ncn2)c1` was tested, and the AC50 was 12.6 µM (active). With `CCNC(=O)CSc1nnc(C2CC2)n1-c1ccccc1` the “activity, negative = inhibition” value was 12.1%. In the case of `CCOC(=O)C(NC(=O)CC)(Nc1sc2c(c1C(=O)OC)CCN(C)C2)C(F)(F)F` (centres undefined), the “activity, negative = inhibition” value was -1.69%. For `O=C(Nc1ccccc1C(=O)O)c1ccc2ccccc2n1`, the “activity, negative = inhibition” value was 18.1%. `C/C(=N\NC(=O)Cc1ccc(Cl)cc1)c1ccccn1` was tested, and the “activity, negative = inhibition” value was -7.28%. `COc1ccc(-n2c(=O)c(C)nc3cnc(Nc4ccccc4)nc32)cc1` was tested, and the “activity, negative = inhibition” value was 3.53%. In the case of `COc1ccc(C(O)P(=O)(OC(C)C)OC(C)C)cc1OC` (centres undefined), the “activity, negative = inhibition” value was -13.6%. For `N#Cc1ccccc1Sc1ccccc1N`, the “activity, negative = inhibition” value was -20%. With `CCOC(=O)c1cc(-c2ccccc2)sc1NC(=O)C(C)(C)C` the “activity, negative = inhibition” value was 19.9%. In the case of `Nc1nnc(CC(=O)N/N=C/c2cccc([N+](=O)[O-])c2)s1`, the “activity, negative = inhibition” value was -21.2%. Work on `N#C/C(=C\Nc1ccccn1)C(=O)c1ccco1` yielded an activity, negative = inhibition of -1.48% [at 11.4 µM]. For `CC(=O)N1CCC2(CC1)CCN(c1ccc(-c3ccccc3)cc1)CC2`, the “activity, negative = inhibition” value was -6.74%. For `COC(=O)c1sccc1-c1ccc(C(=O)Nc2cccc(Cl)c2)o1`, the AC50 was 15.8 µM (active).
